Source: PubChem BioAssay AID1159580 (chemical genetic matrix, 2015)
The campaign covered roughly 5,500 compounds. About 2,000 (36%) were called active. Another 18% or so got no clear call; they are omitted. Rule as the data show it: active = normalized growth mostly below about 0.91 (no sharp cut-off); inconclusive = no clear call, values can overlap the other calls; inactive = mostly above about 0.92. This is one part of the list.

Assay: chemical genetic growth profiling, strain panel (AID 1159580);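 also: tested at 20 µM; growth read once vehicle control cultures reached saturation at 30 °C; 1 = growth at the plate median or of vehicle wells; lower values mean less growth of the strain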
Conditions: S. cerevisiae deletion strains, growth OD
[1] = locus YDL101C, strain DUN1, active compounds read low
[2] = locus YHR030C, strain SLT2, active compounds read low
[3] = locus YAR019C, strain CDC15, active compounds read low
[4] = locus YBL105C, strain PKC1, active compounds read low
[5] = locus YBR135W, strain CKS1, active compounds read low
[6] = locus YBR136W, strain MEC1, active compounds read low
[7] = locus YBR160W, strain CDC28, active compounds read low
[8] = locus YDL017W, strain CDC7, active compounds read low
[9] = locus YDL028C, strain MPS1, active compounds read low
[10] = locus YDL108W, strain KIN28, active compounds read low
[11] = locus YDL132W, strain cdc53, active compounds read low
[12] = locus YDL214C, strain PRR2, active compounds read low
[13] = locus YDR052C, strain DBF4, active compounds read low
[14] = locus YDR054C, strain cdc34, active compounds read low
[15] = locus YDR226W, strain ADK1, active compounds read low
[16] = locus YDR477W, strain SNF1, active compounds read low
[17] = locus YER123W, strain YCK3, active compounds read low
[18] = locus YER133W, strain GLC7, active compounds read low
[19] = locus YFL009W, strain cdc4, active compounds read low
[20] = locus YFL029C, strain CAK1, active compounds read low
[21] = locus YFR003C, strain YPI1, active compounds read low
[22] = locus YFR019W, strain FAB1, active compounds read low
[23] = locus YFR028C, strain CDC14, active compounds read low
[24] = locus YGR040W, strain KSS1, active compounds read low
[25] = locus YGR052W, strain FMP48, active compounds read low
[26] = locus YGR092W, strain DBF2, active compounds read low
[27] = locus YHR079C, strain IRE1, active compounds read low
[28] = locus YHR082C, strain KSP1, active compounds read low
[29] = locus YHR205W, strain SCH9, active compounds read low
[30] = locus YIL147C, strain SLN1, active compounds read low
[31] = locus YJL095W, strain BCK1, active compounds read low
[32] = locus YJL128C, strain PBS2, active compounds read low
[33] = locus YJL157C, strain FAR1, active compounds read low
[34] = locus YJR016C, strain ILV3, active compounds read low
[35] = locus YJR066W, strain TOR1 (second series), active compounds read low
[36] = locus YJR066W, strain TOR1, active compounds read low
[37] = locus YKL048C, strain ELM1, active compounds read low
[38] = locus YKL067W, strain YNK1, active compounds read low
[39] = locus YKL101W, strain HSL1, active compounds read low
[40] = locus YKL193C, strain SDS22, active compounds read low
[41] = locus YKL203C, strain TOR2, active compounds read low
[42] = locus YLR113W, strain HOG1, active compounds read low
[43] = locus YLR133W, strain CKI1, active compounds read low
[44] = locus YLR403W, strain SFP1, active compounds read low
[45] = locus YML070W, strain DAK1, active compounds read low
[46] = locus YMR001C, strain CDC5, active compounds read low
[47] = locus YMR205C, strain PFK2 (second series), active compounds read low
[48] = locus YMR277W, strain FCP1, active compounds read low
[49] = locus YNL006W, strain LST8, active compounds read low
[50] = locus YNL020C, strain ARK1, active compounds read low
[51] = locus YNL161W, strain CBK1, active compounds read low
[52] = locus YNL183C, strain NPR1, active compounds read low
[53] = locus YNL207W, strain RIO2, active compounds read low
[54] = locus YNL222W, strain SSU72, active compounds read low
[55] = locus YNL307C, strain MCK1 (second series), active compounds read low
[56] = locus YOL078W, strain AVO1, active compounds read low
[57] = locus YOL136C, strain PFK27, active compounds read low
[58] = locus YOR061W, strain CKA2, active compounds read low
[59] = locus YOR119C, strain RIO1, active compounds read low
[60] = locus YOR231W, strain MKK1, active compounds read low
[61] = locus YOR329C, strain SCD5, active compounds read low
[62] = locus YPL031C, strain PHO85, active compounds read low
[63] = locus YPL153C, strain RAD53, active compounds read low
[64] = locus YPL204W, strain HRR25, active compounds read low
[65] = locus YPL209C, strain IPL1, active compounds read low
[66] = locus YPL256C, strain CLN2, active compounds read low
[67] = locus YPR025C, strain CCL1, active compounds read low
[68] = locus YPR106W, strain ISR1, active compounds read low
[69] = locus YPR111W, strain DBF20, active compounds read low
[70] = strain NNK1, active compounds read low
[71] = strain TSCII, active compounds read low

Measured: normalized growth

COc1c(Br)cc(/C(N)=N\OC(=O)c2c(-c3c(Cl)cccc3Cl)noc2C)cc1Br
inactive: locus YAL013W, strain DEP1, active compounds read low 1.03 | locus YBR229C, strain ROT2, active compounds read low 1.01 | [1] 1 | locus YDR150W, strain NUM1, active compounds read low 1.02 | locus YEL061C, strain CIN8, active compounds read low 0.983 | locus YGR078C, strain PAC10, active compounds read low 1.02 | [2] 1.08 | locus YHR087W, strain rtc3, active compounds read low 1.02 | locus YJR043C, strain POL32, active compounds read low 1.01 | locus YJR075W, strain HOC1, active compounds read low 1.01 | locus YKL190W, strain CNB1, active compounds read low 1.01 | locus YLR039C, strain RIC1, active compounds read low 1.09 | locus YLR058C, strain SHM2 (second series), active compounds read low 1.01 | locus YLR085C, strain ARP6, active compounds read low 1.13 | locus YLR262C, strain YPT6, active compounds read low 1.04 | locus YML094W, strain GIM5, active compounds read low 1.04 | locus YMR219W, strain ESC1, active compounds read low 1.01 | locus YMR263W, strain SAP30, active compounds read low 1 | locus YMR307W, strain GAS1, active compounds read low 1.05 | locus YNL153C, strain GIM3, active compounds read low 0.998 | locus YNL298W, strain CLA4 (second series), active compounds read low 1.05 | locus YNL322C, strain KRE1, active compounds read low 1.01 | locus YNR030W, strain Alg12, active compounds read low 1.03 | locus YPL055C, strain LGE1, active compounds read low 1.07 | locus YPL241C, strain CIN2, active compounds read low 0.98 | locus YPR135W, strain CTF4, active compounds read low 1.17

Cc1onc(-c2c(F)cccc2Cl)c1/C(N)=N\OC(=O)c1ccc(C(C)(C)C)cc1
active: [2] 1.17 [resistant]
inactive: [3] 0.989 | [4] 0.998 | [5] 0.985 | [6] 0.986 | [7] 0.989 | [8] 0.993 | [9] 0.985 | [1] 0.98 | [10] 0.978 | [11] 0.989 | [12] 0.971 | [13] 0.994 | [14] 1 | [15] 0.989 | [16] 0.976 | [17] 0.948 | [18] 0.967 | [19] 0.987 | [20] 1 | [21] 0.997 | [22] 0.982 | [23] 0.984 | [24] 0.975 | [25] 1.1 | [26] 1 | [27] 1.08 | [28] 1.11 | [29] 0.986 | [30] 0.981 | [31] 1.11 | [32] 0.957 | [33] 0.963 | [34] 0.982 | [35] 0.932 | [36] 1.12 | [37] 0.983 | [38] 0.994 | [39] 0.972 | [40] 0.991 | [41] 1.05 | [42] 1 | [43] 0.988 | [44] 0.968 | [45] 0.966 | [46] 0.987 | [47] 0.987 | [48] 0.992 | [49] 0.988 | [50] 0.978 | [51] 0.991 | [52] 1.11 | [53] 0.99 | [54] 0.99 | [55] 0.998 | [56] 0.982 | [57] 0.956 | [58] 0.967 | [59] 1.02 | [60] 1.05 | [61] 0.996 | [62] 0.991 | [63] 0.973 | [64] 0.979 | [65] 0.993 | [66] 1.05 | [67] 0.99 | [68] 0.988 | [69] 0.986 | [70] 0.99 | [71] 0.99

Cc1onc(-c2c(Cl)cccc2Cl)c1C(=O)O/N=C(/N)Cc1ccc(C(C)(C)C)cc1
inactive: [3] 0.991 | [4] 0.986 | [5] 0.988 | [6] 0.995 | [7] 0.983 | [8] 0.988 | [9] 0.993 | [1] 0.986 | [10] 0.989 | [11] 0.983 | [12] 0.982 | [13] 0.987 | [14] 0.989 | [15] 0.993 | [16] 1 | [17] 0.998 | [18] 0.999 | [19] 0.987 | [20] 0.986 | [21] 0.996 | [22] 0.995 | [23] 0.989 | [24] 0.999 | [25] 1.15 | [26] 0.983 | [27] 1.12 | [28] 1.16 | [29] 0.993 | [30] 0.987 | [31] 1.15 | [32] 0.953 | [33] 0.991 | [34] 0.992 | [35] 0.986 | [36] 1.17 | [37] 0.999 | [38] 1 | [39] 0.998 | [40] 0.989 | [41] 1.06 | [42] 1.08 | [43] 0.991 | [44] 0.994 | [45] 0.99 | [46] 0.989 | [47] 1 | [48] 0.994 | [49] 0.994 | [50] 1.01 | [51] 0.995 | [52] 1.14 | [53] 0.992 | [54] 0.987 | [55] 0.995 | [56] 0.985 | [57] 1.02 | [58] 1.01 | [59] 1.05 | [60] 1.08 | [61] 0.997 | [62] 1.02 | [63] 1 | [64] 1.02 | [65] 1 | [66] 1.1 | [67] 0.986 | [68] 0.994 | [69] 0.988 | [70] 0.997 | [71] 0.99
active: [2] 1.22 [resistant]
